In PubChem BioAssay (NCI):
This is part of a sample that, as a whole, favours compounds with a hit. Of some 83,000 tested, about 20% had one in any assay.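 Growth was measured after 48 h exposure to one concentration of compound in 96-well plates. Values under 10 count as active.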 Unmarked numbers belong to inactive results. The source made the active and inactive calls.

How the values were obtained:
Test in all cases: NCI-60 one-dose screen, 48 h (100 = growth as untreated, 0 = no growth, -100 = all killed)
DU-145 prostate = conditions: 10 µM
K-562 leukemia = conditions: 10 µM
MDA-MB-231 breast = conditions: 10 µM
RXF 393 renal = conditions: 10 µM
SF-268 CNS = conditions: 10 µM
SF-295 CNS = conditions: 10 µM
SF-539 CNS = conditions: 10 µM
UACC-257 melanoma = conditions: 10 µM
M14 melanoma = conditions: 10 µM
HCT-15 colon = conditions: 10 µM
HT29 colon = conditions: 10 µM
SNB-19 CNS = conditions: 10 µM
U251 CNS = conditions: 10 µM
PC-3 prostate = conditions: 10 µM
SK-MEL-5 melanoma = conditions: 10 µM
UACC-62 melanoma = conditions: 10 µM unless noted
SNB-75 CNS = conditions: 10 µM
LOX IMVI melanoma = conditions: 10 µM
SK-MEL-28 melanoma = conditions: 10 µM
MALME-3M melanoma = conditions: 10 µM

SMILES	growth (DU-145 prostate)	growth (K-562 leukemia)	growth (MDA-MB-231 breast)	growth (RXF 393 renal)	growth (SF-268 CNS)	growth (SF-295 CNS)	growth (SF-539 CNS)	growth (UACC-257 melanoma)	growth (M14 melanoma)	growth (HCT-15 colon)	growth (HT29 colon)	growth (SNB-19 CNS)	growth (U251 CNS)	growth (PC-3 prostate)	growth (SK-MEL-5 melanoma)	growth (UACC-62 melanoma)	growth (SNB-75 CNS)	growth (LOX IMVI melanoma)	growth (SK-MEL-28 melanoma)	growth (MALME-3M melanoma) [%]
Cc1ccc(N)cc1[N+](=O)[O-]	115%	108%	122%	114%	114%	105%	113%	98.7%	99.8%	106%	123%	113%	98.8%	95.8%	111%	105%	–	–	–	–
CCCCCC(C)(CC(=O)O)CC(=O)O	122%	106%	138%	101%	122%	–	105%	101%	109%	–	105%	–	102%	99.6%	101%	119%	97.4%	112%	108%	–
C[C@]12CC[C@@H]3c4ccc(OCC(=O)O)cc4CC[C@H]3[C@@H]1CCC2=O	109%	78.7%	101%	115%	91%	111%	97.5%	93.4%	97.2%	106%	104%	103%	104%	95.7%	99.9%	96.5%	83.5%	–	–	–
CC(C)NC(=O)OCc1c(COC(=O)NC(C)C)c(-c2ccc(Cl)c(Cl)c2)n2c1SCC2	41.6%	34.1%	–	6.56% (active)	–	27.3%	32%	32.3%	50.3%	47.6%	62.1%	–	43.3%	61.3%	67.7%	-19.3% (active)	27.8%	19.1%	92.8%	62.9
O=C(c1ccc(O)cc1)c1ccc(O)cc1	110%	102%	125%	113%	102%	102%	100%	96.2%	–	99.6%	106%	111%	94.1%	103%	99.3%	–	–	97.4%	110%	–
CCc1nc(N)nc(N)c1-c1ccc(Cl)cc1	55.4%	20.3%	69.9%	71.6%	49.2%	37.5%	–	72.4%	40.9%	34.1%	47.5%	88.4%	46.3%	60.5%	24.3%	–	77%	31.2%	94.1%	–
O=C(CCl)Nc1ccc2c(c1)C(=O)c1ccc(NC(=O)CCl)cc1C2=O	-55.7% (active)	-14.9% (active)	-48.2% (active)	-86% (active)	-66.6% (active)	-22.6% (active)	-92.2% (active)	-12.2% (active)	-55.5% (active)	-86.6% (active)	-59.8% (active)	-45.3% (active)	-89.3% (active)	-22.1% (active)	-88% (active)	-73.1% (active)	-55.4% (active)	-89.6% (active)	-40.6% (active)	–
CCOC(=O)Nc1nn[nH]n1	108%	110%	104%	105%	100%	106%	97.7%	116%	95.3%	91.7%	110%	99.5%	115%	96.8%	103%	99.3%	94.8%	92.9%	–	–
CCCCCCCO	114%	106%	104%	97.3%	125%	–	89.5%	93.5%	98.5%	95.6%	132%	102%	97.8%	105%	99.2%	97.7%	106%	99.8%	98.3%	–
CCNc1nc2c(cnn2C)c(=O)[nH]1	113%	98.2%	110%	94.6%	104%	103%	104%	115%	99.3%	122%	96.2%	–	97.8%	99%	96.7%	107%	88.6%	95%	118%	–
